Assay results taken from PubChem BioAssay AID1220 (Sanford-Burnham Center for Chemical Genomics, 2008).
Out of some 190,000 compounds screened, about 1,300 (0.68%) were called active. Rule as the data show it: active = inhibition above about 50%; inactive = the rest. The list comes from a sample in which actives are over-represented; it also holds similar structures and randomly drawn compounds.

molecular target: Mannose-6-phosphate isomerase (Homo sapiens) (UniProt P34949); test: MPI inhibition at elevated mannose 6-phosphate – biochemical, fluorescence intensity, high mannose 6-phosphate, primary screen (AID 1220); details: recombinant PMI enzyme, coupled fluorescence intensity; at 20 µM; stronger effect = higher value
Sequence (P34949 whole entry, looked up): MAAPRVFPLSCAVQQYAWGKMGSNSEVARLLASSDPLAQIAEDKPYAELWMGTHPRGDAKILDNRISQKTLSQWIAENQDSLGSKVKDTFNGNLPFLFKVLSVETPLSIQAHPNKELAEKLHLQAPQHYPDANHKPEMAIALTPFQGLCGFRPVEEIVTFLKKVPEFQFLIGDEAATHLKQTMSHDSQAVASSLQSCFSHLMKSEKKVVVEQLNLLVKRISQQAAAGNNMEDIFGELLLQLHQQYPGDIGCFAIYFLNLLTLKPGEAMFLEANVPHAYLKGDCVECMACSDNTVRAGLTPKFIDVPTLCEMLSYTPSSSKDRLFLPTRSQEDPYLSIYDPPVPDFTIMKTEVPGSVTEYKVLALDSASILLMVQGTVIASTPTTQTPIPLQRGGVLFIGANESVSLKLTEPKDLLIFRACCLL

inhibition, inactive:
COc1ccc(-c2oc3ncnc(N)c3c2-c2ccccc2)cc1 5.7%
Cc1ccc(C2=NN(CC(=O)NCc3cccs3)C(=O)CC2)cc1 3.3%
Cc1csc(=Nc2c(C)n(C)n(-c3ccccc3)c2=O)n1-c1ccccc1 5.3%
CCC1CCCCN1C(=S)Nc1cccc(S(=O)(=O)N(C)C)c1 (stereo not given) -6.4%
O=[N+]([O-])c1cc(-c2n[nH]c(-c3ccccc3)n2)cc([N+](=O)[O-])c1 -4.6%
Cc1ccc2cc(C#N)c(N3CCCC3)nc2c1C -56.8%
Cc1cc2ncn(CCOc3ccccc3C#N)c2cc1C 0.3%
Cc1ccc(Nc2ncnc3sc(C)c(C)c23)cc1 12.1%
C=CCn1c(SCC(=O)c2ccc(Cl)cc2)nnc1-c1ccc2c(c1)OCO2 -0.6%
O=C(Nc1ccc2c(c1)CCC2)Nc1ccc2c(c1)OCO2 11%
Cc1cc(NC(c2cccnc2)c2ccc3cccnc3c2O)no1 (stereo not given) 40.3%
CCc1nn(CC(=O)Nc2ccc(Br)c(C)c2)c(=N)s1 -9.2%
COc1cc(/C=C2\CCc3ccccc3C2=O)cc(OC)c1OC 23.9%
Cn1c(Cn2c(=O)sc3ccccc32)nnc1SCC(=O)Nc1ccccc1F 0.2%
FC(F)(F)c1cnc(Oc2cccc3ccccc23)c(Cl)c1 10.7%
Clc1ncn(C23CC4CC(CC(C4)C2)C3)n1 -0.3%
CN(C)CCNC(=O)C1CC(=O)N(c2ccc(F)c(Cl)c2)C1 (stereo not given) -1.8%
C/C(=N\NC(=O)c1nn(C)c(C)c1Br)c1ccc(NC(=O)c2ccccc2F)cc1 10.7%
CCOc1cc(NC(=S)NCCCN2CCOCC2)c(OCC)cc1NC(=O)c1ccccc1 24.1%
COc1cc(NC2=CC(=O)CC(C)(C)C2)cc(OC)c1OC 9.2%
COc1cc(C(=O)OCCNC(=O)c2ccncc2)cc(OC)c1OC -20%
Cc1[nH]n(-c2ccccc2)c(=O)c1/C=N/O 5.9%
COCCNC(=O)CSc1nc2ccccc2c(=O)n1CCCC(=O)NCc1ccccc1 -3%
COc1ccc(C(CC(=O)c2ccccc2)CC(=O)c2ccccc2)cc1OC 4%
CCn1c(SCC(=O)N/N=C/C=C\c2ccccc2[N+](=O)[O-])nc2ccccc21 6.4%
Cn1cc(C2CC(c3ccccc3)=NN2C(=O)c2ccccc2)c2ccccc21 (stereo not given) 20.9%
Cc1ccc(N2C(=O)NC(NC(=O)C(C)(C)C)(C(F)(F)F)C2=O)cc1 (stereo not given) 4.9%
COc1cc(C=C2C(=O)c3ccccc3C2=O)cc(OC)c1OC -22.9%
CCOC(=O)C1C(c2ccccc2)N(C)OC1(O)C(F)(F)F (stereo not given) 6.7%
Cc1ccc(OS(=O)Nc2cccc3nccnc23)cc1 (stereo not given) 5.5%
COc1ccc(/C=N/NC(=O)c2ccncc2)cc1[N+](=O)[O-] -13.2%
Cc1ccc(C2NC(=O)c3c(sc(C)c3C)N2)c(O)c1 (stereo not given) -21.9%
CN(Cc1cc(=O)n2ccsc2n1)c1ccccc1 -17.6%
COc1ccc(CNC(=O)c2ccc(C(C)C)cc2)cc1 12.3%
Cc1nn(-c2ccccc2)c2[nH]c(=O)c(CNCCN3CCOCC3)cc12 4.3%
CCOC(=O)C1=C2c3ccc4ccccc4c3CC(C)(C)N2C(=O)C1=O 27.6%
C/C(=N\NC(=O)CN(c1ccccc1Br)S(C)(=O)=O)c1cccs1 -17.2%
Cc1nnc(C)c2c(C)n(C(c3ccccc3)c3ccccc3)c(C)c12 8%
O=C(NNC(=O)C1CC1c1ccccc1)c1ccccc1F (stereo not given) -2.1%
CC12CN3CC(C)(CN(C1)C3c1c[nH]c3ccccc13)C2=O (stereo not given) 3.5%
Cn1nnnc1SCCNCc1ccc(Cl)cc1 3.8%
CN1CCN(C(=O)C2=C[C@H](C(C)(C)C)C[C@H](OCCCCO)O2)CC1 0.2%
CCc1ccc(NCc2cc3c(C)nn(-c4ccccc4)c3[nH]c2=O)cc1 8.8%
O=C(O)CCc1ccc(-c2cccs2)n1CCc1ccccc1 3.8%
CCNc1nc(Oc2ccc(C(=O)OCC)cc2)nc(N2CCOCC2)n1 10%
Cc1ccc(S(=O)(=O)N(C(=O)c2ccncc2)c2ccc3oc4c(c3c2)CCCC4)cc1[N+](=O)[O-] 1.1%
CC(=O)c1c(C)oc2c1C(=O)c1ccccc1C2=O -9.9%
COc1ccc(N(C)S(=O)(=O)c2cccc(C(=O)NCC3CCCO3)c2)cc1 (stereo not given) -3.8%
CCOCCCNc1ncc2c(n1)CC(c1ccc(C)cc1)CC2=O (stereo not given) 9.4%
CCN1C(=O)C2C(c3cccc(F)c3)NC(CC)(C(=O)OC)C2C1=O (stereo not given) 2.1%
Cc1ccc(S(=O)(=O)c2c(N)n(Cc3ccco3)c3nc4ccccc4nc23)cc1 -3.1%
CCCn1c(/N=C/c2cc(OC)ccc2O)nc2ccccc21 13.5%
O=S(=O)(Cc1ccccc1Cl)N1CCCCC1 -3.8%

inhibition, active:
O=C(O)[C@@H]1[C@@H]2C[C@@H]2CN1c1ncccc1[N+](=O)[O-] 65.1%
N#C/C(=C1\C(=O)Nc2c(Cl)cc(Cl)cc21)c1nnc2n1CCCCC2 51%
CCOC(=O)c1c(NC(=O)CN2C(=O)c3ccccc3C2=O)sc(Cc2ccc3c(c2)OCO3)c1C 51.5%
CC1CCC/C(=C\Nc2ccc(O)cc2)C1=O (stereo not given) 57.1%
CCC(NC(C)C)C(O)c1ccc(O)c(O)c1 (stereo not given) 61.2%
COc1cc(/C=C(\C#N)C(=O)NCCc2ccccc2)cc(OC)c1O 57.6%
Cc1cc(F)ccc1NCc1ccccc1[N+](=O)[O-] 70%
CN(C)/C=N/C1=C(C#N)C(c2cccs2)c2ccc3ccccc3c2O1 (stereo not given) 55.2%
CCCCn1c2nc3ccccc3nc2c2c(=O)n(C(C)CC)cnc21 (stereo not given) 53.2%
CCC(=Nc1ccc(N)cc1)C1=C(O)C(C(=O)OC)C(C)(C)CC1=O (stereo not given) 53.8%
Nc1c(N2CCCC2)cc(Cl)c2nonc12 55.1%
COc1ccccc1N=C(C)C1=C(O)CSC1=O 54.1%
